Records with an inconclusive call do not appear. Values without a mark were called inactive. Active and inactive are the calls of the source. Calls come from the whole dose curve; as a rule, active = well fitted inhibition curve with a large enough effect; inconclusive = small, poorly fitted or top-dose-only effect; inactive = flat fitted curve, though single readings scatter.
test system: MKL-1; experiment: qHTS assay to identify novel small-molecules to repurpose for Merkel cell carcinoma treatment (AID 1296009); details: MCC and control cell lines, CellTiter-Glo viability, 72 h; series mostly up to 46 µM; activity change, negative = cytotoxicity: at the top concentration; note: nearly all actives have a fitted effect of over 60% in size
Excerpt: MCC is a rare and aggressive neuroendocrine skin cancer with limited treatment options. Approximately 80% of MCCs have the Merkel cell polyomavirus (MCPyV) DNA integrated into the host genome (virus-positive: VP-MCC) and viral oncogenes drive oncogenesis. The remaining MCCs are virus-negative (VN-MCC) and are caused by UV mutagenesis. To identify novel treatments for VP-MCC and/or VN-MCC we screened three VP-MCC cell lines (WAGA, MKL-1, MKL-2), three VN-MCC cell lines (MCC-13, MCC-26, UISO), and four immortalized, non-transformed control cell lines (HaCaT, HEK293T, CRL7250, NIH-3T3) against ~2,400 compounds in the NCGC Pharmaceutical Collection (NPC) and ~1,900 compounds in the Mechanism Interrogation PlatE (MiPE). Using cell viability as a readout (CellTiter-Glo assay) we found both overlapping and distinct drugs that can be repurposed for the treatment of VP-MCC and VN-MCC.
A high-throughput screen was conducted in 1536-well white flat bottom plates (Corning) on a Kalypsys robotic system. Cell lines WAGA, MKL-1, MKL-2, MCC-13, MCC-26, UISO, HaCaT, HEK293T, CRL7250, and NIH-3T3 were screened against 2 small molecule annotated drug libraries NPC and MIPE in dose response (8 and 11 pt. respectively) measuring cell viability after 72 hours of incubation. […] A 1,536 pintool (Kalypsys) was used to transfer 23 nL of compound in DMSO to the 1,536-well assay plates. After 72 hr incubation at 37 degree celsius, 2.5 uL of CellTiter-Glo (Promega) was dispensed into each well using a BiorapTR. Plates were incubated at room temperature for 10 min, transferred to a ViewLux (PerkinElmer) and the luminescence was recorded using an exposure time of 2 seconds. Relative luminescence units (RLUs) were normalized to in-plate controls (no cells as a positive (cytotoxicity) control, DMSO as negative control) and the normalized data was processed using NCATS in-house software.
% is set by controls: 0 for no effect and ±100 for the full control effect.

SMILES	activity change, negative = cytotoxicity [%]	Potency
NC(N)=NC(=O)Cc1c(Cl)cccc1Cl	-8.01	–
C[C@]12CC[C@@H]3c4ccc(O)cc4C[C@@H](CCCCCCCCCS(=O)CCCC(F)(F)C(F)(F)F)[C@H]3[C@@H]1CC[C@@H]2O (stereo not given in full)	-16.4	–
O=C(O)CCCCCCCC(=O)O	0.0692	–
CCOC(=O)C1=C(C)NC(C)=C(C(=O)OC)C1c1cccc(Cl)c1Cl (stereo not given)	3.73	–
CC(C)NNC(=O)c1ccncc1	18.5	–
Cc1cccc(C)c1NC(=O)C(C)N (stereo not given)	14.2	–
NC(=Nc1ccccc1)Nc1ccccc1	–	inactive
CN(C)CCOC(=O)COc1ccc(Cl)cc1	19.4	–
O=C(CCCN1CCC(O)(c2cccc(C(F)(F)F)c2)CC1)c1ccc(F)cc1	-1.12	–
CCN1CCc2nc(N)oc2CC1	5.1	–
Fc1ccc(C(c2ccc(F)cc2)N2CCN(C/C=C/c3ccccc3)CC2)cc1	-17.8	–
C#CCN(C)CCCOc1ccc(Cl)cc1Cl	6.66	–
NC1=NCC2c3ccccc3Cc3ccccc3N12 (stereo not given)	11	–
CCCCNc1ccc(C(=O)OCCN(C)C)cc1	3.4	–
CCN(Cc1ccncc1)C(=O)C(CO)c1ccccc1 (stereo not given)	-10.7	–
CCNC(=O)N1CCN(CCCC(c2ccc(F)cc2)c2ccc(F)cc2)CC1	-20.8	–
CN(C)CC[C@@H](c1ccc(Br)cc1)c1ccccn1	1.08	–
CCN(CC)CCNC(=O)c1cc(S(C)(=O)=O)ccc1OC	12.6	–
CNCCC(Oc1ccccc1OC)c1ccccc1 (stereo not given)	-1.29	–
CN(C)C(=O)Oc1cccc([N+](C)(C)C)c1	15.3	–

SMILES	activity change, negative = cytotoxicity [%]	Potency
CCO/C([O-])=N/c1c[n+](N2CCOCC2)no1	-1.21	–
CCN(CC)CC(=O)Nc1c(C)cccc1C	-13.7	–
CC(C)(Oc1ccc(CCNC(=O)c2ccc(Cl)cc2)cc1)C(=O)O	1.15	–
O=c1[nH]c(=O)n([C@H]2C[C@H](O)[C@@H](CO)O2)cc1Br	-6.57	–
CC(C)NCC(O)c1cc(O)cc(O)c1 (stereo not given)	-4.73	–
CCOC(=O)c1cnc2c(cnn2CC)c1NN=C(C)C	4.83	–
c1ccc2c(c1)CCCC2C1=NCCN1 (stereo not given)	6.87	–
c1cnc(N2CCN(Cc3ccc4c(c3)OCO4)CC2)nc1	4.83	–
CC(C)(C)NCC(O)c1cc(O)cc(O)c1 (stereo not given)	-8.16	–
CC(N=C(NC#N)Nc1ccncc1)C(C)(C)C (stereo not given)	5.05	–
CN1C[C@H](C(=O)N[C@]2(C)O[C@@]3(O)[C@@H]4CCCN4C(=O)[C@H](Cc4ccccc4)N3C2=O)C[C@@H]2c3cccc4[nH]cc(c34)C[C@H]21	6.43	–
NC(=O)c1cn(Cc2c(F)cccc2F)nn1	16.7	–
Nc1c2c(nc3ccccc13)CCCC2O (stereo not given)	0.311	–
C[C@]12CCC(=O)C=C1CC[C@@H]1[C@@H]2C(=O)C[C@@]2(C)[C@H]1CC[C@]2(O)C(=O)CO	13.4	–
C[N+](C)(C)CCOC(=O)CCC(=O)OCC[N+](C)(C)C	15.1	–
C[C@]12C=CC(=O)C=C1CC[C@H]1[C@@H]3C[C@@H](O)[C@](O)(C(=O)CO)[C@@]3(C)C[C@H](O)[C@@]12F	13.4	–
CO[C@@]1(NC(=O)CSCC#N)C(=O)N2C(C(=O)O)=C(CSc3nnnn3C)CS[C@@H]21	-2.57	–
C[C@@H](O)[C@H]1C(=O)N2C(C(=O)O)=C(SCCN=CN)C[C@H]12	6.78	–
CCCCCCCC/C=C\CCCCCCCC(=O)NCc1ccc(O)c(OC)c1	-22.1	–
Cc1nc2ccccn2c(=O)c1CCN1CCC(C(=O)c2ccc(F)cc2)CC1	-16.6	–

— PubChem BioAssay (NCATS)
